These results are taken from PubChem BioAssay AID1508600 (Functional Genomics Laboratory (NCATS/FGL), 2020).

The whole screen tested about 53,000 sequences, of which about 3,700 (7%) were called active. This is one part of a sample in which actives are shown more often than they occur. A number with no mark means an inactive call.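 How the source made its calls: active means gene knockdowns whose robust z-score for IL-1 alpha signal is at least 2 or at most -2, so actives lie on both sides; inactive means the rest.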

The experiment can be described thus: Components of the Cytosolic LPS Sensing Pathway: Gene Identification via Genome-wide siRNA Screen.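 Further: robust z of the log signal after scaling to non-targeting control siRNA wells of the plate.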 Particulars: RAW264.7 macrophages, IL-1a HTRF, actives lie on both sides, screened at 100 nM (by protocol), cells primed 5 h with Pam3CSK4 first. A digest of the protocol:
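Supernatant IL-1a by HTRF from RAW264.7 cells primed with Pam3CSK4 (5 hours) and transfected with LipidA (24 hour) after 48h siRNA knockdown at 100 nM; cell viability checked with CellTiter-Glo.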
Background: In TR-FRET formats the signal depends on donor and acceptor labels being close together.
On to GUAAGUUGUUUGAGGAAAGTT against Defb3, for which the z-score is 2.08 (active).
Next, GGCGGAGGAAGAGUUCAACTT against Atp6v1e2: -0.393.
Next, GGUCAUAGCUUAGAAGGUGTT against Rhov: -0.233; CCAAAUUAUCACCCUGUUCTT against Olfr763: -0.0232.
As for GGACAAACAGCUUCAAGAUTT against Psmd2, the z-score was -2.26 (active).
Next, GAGAAAGAUAAUUACCUGGTT against Tnfrsf22: 0.552; GGAGGAGAAGAAACACCUGTT against Klc1: -1.73.
In the case of CCAAACUUAAGCCUAUUCUTT against Mme, the z-score was 1.32.
For GGAUAAUUGAUCAUAGAGGTT against Ufm1, the z-score was -0.495.
Turning to GGCCGUAAUAUCUCCUCCUTT against Krt13, the z-score is 1.41.
Next, CCUCAUCAAUCAGCCUAUGTT against Olfr1178: -1.83; GGAAAUCCAACUUCUUUCATT against Ebf2: 2.7 (active).
Consider GGAGCAGGUAAACAUGUCUTT against Fpr-rs7, for which the z-score is -0.218.
In the case of GGAUUAUGGUCUCAUUGUCTT against Exd2, the z-score was 0.0549.
On to GGAAGAGGUGAAUGAUAAATT against Bmi1, for which the z-score is 1.51.
In the case of CCCACCUUCAAGCAAGAACTT against Ifnk, the z-score was -2.51 (active).
Consider GGAAGUUAUUGCCAGCGAGTT against Fbxo5, for which the z-score is -0.418.
On to GCCUCCAACUGAACAAAUUTT against Tnfrsf14, for which the z-score is 0.0618.
Next, GGUCUUUCCCAGGAUUCCATT against Rab19: -0.837.
For the sequence GCAGAAAGCAACACGCCCUTT against Pramel20, the z-score was 0.631.
Then GCUCGUUGCAUAAAAAGAGTT against Creg2, with -0.286.
Next, GCAACGAAGUGAAUUUGUUTT against Epha5: -0.139; GGAUCGAUCUGACAUCAAATT against Epyc: -0.31; GGCACUUUCGGGAAUUCACTT against Nup160: -2.5 (active).
Then GGAGAUCAUGCUCAAGAACTT against Dgke, with 0.176; and GGUGGUGAGCAUCUACUAUTT against Alox5, with 0.565.
Regarding CCCUAAUCUGGUGAACGAUTT against Mfap5, the z-score is -1.05.
As to GCAAUUAUAACUUAGAAGGTT against Eml3, the z-score is 0.149.
Turning to CCCAUUUGCUCUGUGGAUCTT against Tha1, the z-score is 0.289.
For CCAUACAAGAGUGACAGUUTT against Olfr810, the z-score is -0.736.
Consider GGUGAGCAUGGACUAUGAUTT against Syt12, for which the z-score was -1.09.
Then GCGAAUCUUGCUUCUGACCTT against H4c8, with -2.13 (active).
As for GGCAUGUGGAAAACCUCCUTT against Lrrc46, the z-score is -0.413.
In the case of GGCAGCGAAAGUUUUCAAGTT against Pcdhga12, the z-score is 0.721.
Next, CCCAAUUUUUAGUUGCUAATT against Rab2b: 0.0495; GGUAUUGUGAAACGUACACTT against Ky: 0.914; GGAUCCGUGAAUGUAGUCATT against Rapgef4: -0.793.
For the sequence GGGACAAAAUUAUUCCUCCTT against Med14, the z-score was -0.977.
In the case of GGUAGUGUCUAACUUCUGGTT against Zkscan17, the z-score was 2.13 (active).
For the sequence CGAGAUUGUGCUGAUAGAGTT against Nptx2, the z-score is 0.533.
Regarding GGUCAACUAGCAGAAACCATT against Adgrv1, the z-score is -1.84.
As to GCUGAUGUGAAUGGCUCACTT against Gmeb2, the z-score is -1.02.
Consider GGGAAAACACAAAGAAGAATT against Angpt1, for which the z-score was 0.307.
In the case of GGAAGAUACUGUGGUUUAUTT against Agbl3, the z-score was 2.29 (active).
For the sequence GCUAGUGUGAUACCAUUUATT against Nab1, the z-score was 1.63.
In the case of GGAAUAAUCCCAGUUCUCUTT against Tmem101, the z-score was -1.04.
Consider “CCCUACUAUUGACGAAAACTT against Hpn”, for which the z-score is 1.66.
GGUUGAUGCCAUGAAGUCCTT against Acyp2: the z-score was -1.22.
For GCCUAUACUAUAGAAUUACTT against Sgsm2, the z-score is 2.2 (active).
Take CCUCAACUCCCUGUCACACTT against Rnaseh2a: the z-score is 0.944.
With GGAACUGUGUGACUACUUUTT against Necab2, the z-score was 0.18.
Next, “GCUCUACCCAAUCAAGACCTT against Asb14”: 0.31; GCCACAUCAGAUGAAGUCCTT against Ppm1e: -2.26 (active).
Then GGGAGAACAGCGACAAACATT against Cbfb, with 1.82; and GCCCGUCCUGUUUGGAUUATT against Wdr53, with 0.501; and GGAGAGAGAUGAAAUUUGATT against Kif26b, with 1.79.
Next, CCUCCUAAGGAUGAAGAUUTT against Calml4: 0.654; GCCUUCCACUACCUUACGUTT against Kcnk3: 0.067.
In the case of GGUUGUACUUGUUUUUCCUTT against Dtwd1, the z-score is 1.35.
Regarding GGACAUCGAGCUUCAGAUCTT against Dnm1l, the z-score was 2.68 (active).
Turning to GGUGGACAAGACUAAAACATT against Podxl, the z-score is -0.253.
As for GCCAAGUCUGCUUCACGAGTT against Nyap1, the z-score was 1.82.
As to GGUCCAUACUCCUAAAGAATT against Mpzl1, the z-score was -0.727.
GGAGCUUCUCAUGACCUUUTT against Mettl21e: the z-score was 0.307.
Then GCGGUCACGUGUGAUGGAUTT against Zfp653, with 3.98 (active); and CCUUGGACUUGAGUUCCAATT against Ssu2, with 1.58.
Next, GGAGUUUCUUCAGUUCCUUTT against Dld: 0.87; GGGAGCUAGCAAAAUCGGATT against Eif4g3: 0.714.
GGAAAAUGAAGGUUCAGAATT against Pkib: the z-score was -0.185.
Turning to UAGUCACAAGGUUUGAAACTT against Fbxw24, the z-score was -0.822.
As to GGUAGAGGAUGCGAUGCUGTT against Msi2, the z-score is 4.61 (active).
Take GGAGUUCUUGGUCUCUUUGTT against Fam214a: the z-score is -0.124.
Consider GGUGUCAUUCACAAAAACUTT against Csnk1g1, for which the z-score was -1.09.
With GAUUAAUAGUGGUUUCUGATT against Olfr1219, the z-score is -0.219.
Regarding CCAAUUGGAAUCCCAUUUUTT against Cd47, the z-score is -0.273.
Next, GCCACUAUCUGGAUAAGGATT against Ftl1: -3.54 (active); UUGUGAUUCCAAUUUCCCUTT against Olfr1330: -0.32.
Next, GGAGGAGAGGAGAAUAGCATT against Atp5k: -0.586; GGACAAGAAGCAUCUUUCATT against Smpdl3a: -1.16; GGUUCCUAUACCCAACGGUTT against Mrgpra7: -1.07.
In the case of GGAAAAAUCCAAGAAGCAATT against Zc3h11a, the z-score is -1.09.
For the sequence GGCAGAUGUGUUUGCUUUUTT against Pbk, the z-score is 3.51 (active).
Regarding GCAACUGUUACUUCUCAACTT against Lrif1, the z-score is 0.598.
Take GGAGAAUUAAAAUGUGAAGTT against Hsd17b4: the z-score is 0.161.
In the case of GCAGAUGCUAACAUAUCCATT against Trim32, the z-score is -0.902.
For GGAGAAAGCCUUCCUUAGUTT against Trpc5, the z-score was -0.115.
Take “GGGCCCAUUUUCAGAAAUGTT against Tagln3”: the z-score is 0.0546.
With CGUGGACUCUAUAAUCAACTT against Map7d1, the z-score was 2.47 (active).
Consider CCCUUAAUAAAGAAGGGACTT against Atg9a, for which the z-score was 0.961.
For the sequence CCCAGUACAGCCUUGUGGUTT against Med25, the z-score was -2.02 (active).
Take GGCACAAAGCAAGAUUACCTT against Cebpz: the z-score is 0.422.
Then GGAGAAGAUGAUUAAGACCTT against Anp32b, with 0.51; and CCGACACGUUCUCAAUGUCTT against Gss, with -0.496.
Take CCUGGUUUACAUGUACGGGTT against Tap2: the z-score was 0.494.
Regarding CCGCCUAGCUGAUCUUGUGTT against Aldh1b1, the z-score was -0.495.
Next, GGCCAGAGGACUAUGUUAUTT against C1s2: 1.24; GCCCACGUUUUAAGUCUACTT against Ap1s3: 3.69 (active); CCGGAGUAACUCUCUAACATT against Apbb3: -0.291.
Regarding CCCUCAACCAUUGUUCGAGTT against Rasal1, the z-score is -0.328.
Take GGACGCAAGUACAAAUUUATT against Tnxb: the z-score is 1.13.
GGCUAACCGUAUCAGUCAUTT against Podnl1: the z-score is -1.23.
As to CCAAAUGAAAUUAGUCCUCTT against Eif5, the z-score is -0.347.
On to “GGAACUGAUAAACUACUCUTT against Olfr1126”, for which the z-score is -2.08 (active).
For the sequence CGCAAGUAUUUCCACCAUATT against Clk4, the z-score is -0.41.
GGCCUUGUUUUUAAGUAAATT against Atp12a: the z-score is -0.178.
GCUGAAGGGACUCUAACCATT against Ihh: the z-score was 0.715.
As to GGUGACAGUUGUUCACAAATT against 4933405O20Rik, the z-score is -1.4.
For GGUCCAGCUCAUGAAACUUTT against Sik1, the z-score is 0.147.
